PrP UTR inh = suppresses PrP 5' UTR mRNA reporter expression; inhibition, % (concentration not given with the values); actives 0.35% (n = 340,000); cell-based PrP 5' UTR mRNA reporter, plate reader; AID 488862; in the data active = inhibition above about 52%
VHR inh abs = inhibitors of human VHR1 phosphatase (DUSP3); actives 0.52% (n = 290,000); recombinant VHR phosphatase, pNPP absorbance; inhibition, % at 13.3 µM; in the data active = inhibition above about 50%
Target sequence (P51452 whole entry, looked up): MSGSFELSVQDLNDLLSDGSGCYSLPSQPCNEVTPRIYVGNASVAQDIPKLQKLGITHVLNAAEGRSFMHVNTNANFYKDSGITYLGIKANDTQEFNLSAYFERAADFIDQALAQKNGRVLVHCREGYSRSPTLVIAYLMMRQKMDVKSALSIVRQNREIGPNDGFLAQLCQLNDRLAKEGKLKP
PrPC TRFRET = reduces human prion protein on the cell surface; P04156; cell surface PrPC, TR-FRET read-out; inhibition, % at 13.8 µM; actives 0.43% (n = 370,000); in the data active = inhibition above about 24%
MazEF act = MazEF (E. coli) toxin RNase activation | activation, % at 20 µM | AID 504720 | actives 0.32% (n = 350,000) | FAM/BHQ RNA-DNA oligo cleavage fluorescence, 5 h | P0AE70; in the data active = activation above about 50%
Target sequence (P0AE70 whole entry, looked up): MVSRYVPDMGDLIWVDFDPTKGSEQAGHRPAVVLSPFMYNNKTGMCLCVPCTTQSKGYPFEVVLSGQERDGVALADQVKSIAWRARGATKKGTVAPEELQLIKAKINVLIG
Mtb hypoxia rep = reduces hypoxia-regulated biosensor signal in M. tuberculosis; M. tuberculosis hypoxia-regulated fluorescent reporter, fluorescence; fluorescence inhibition, % (test concentration not listed); actives 0.1% (n = 300,000); in the data active = fluorescence inhibition mostly above about 23%, no sharp cut-off; inactive = mostly below about 17%
3CLpro inhibitor = SARS-CoV 3CLpro protease inhibition. P0C6X7. recombinant SARS-CoV 3CLpro, quenched FRET peptide cleavage. inhibition, % at 6 µM. actives 0.14% (n = 290,000); in the data active = inhibition above about 12%
Numbers stand for hits; – = inactive; · = no result given; + = active, no number; ! = not active in a repeat. Sampled rows, rich in hits. Any-hit rate of the full collection: about 1.5%.

SMILES	PrP UTR inh	VHR inh abs	PrPC TRFRET	MazEF act	Mtb hypoxia rep	3CLpro inhibitor
CC#CCN1c2ccccc2[C@]23CC(C(=O)OC)N(C(=O)NC(C)(C)C)C2=NC(C(=O)OC)=C(C(=O)OC)C13 (stereo partly specified)	·	·	·	·	–	·
Cc1cccc2c3nc4ccccc4nc3n(C)c12	–	–	–	165	–	–
COc1cc(C(=O)Oc2cc(N)n(S(=O)(=O)c3ccccc3)n2)cc(OC)c1OC	–	–	–	–	–	–
CC(=O)n1cc(C2C=C(C(N)=O)OC(OCc3ccc(CO)cc3)C2)c2ccccc21 (stereo unspecified)	·	·	·	·	–	·
CCCCCC(=NNC(=O)Nc1ccccc1)c1ccccc1	·	·	·	·	–	·
COc1ccc(-c2c(C)n([O-])c3c([n+]2=O)CCCC3)cc1	–	52	–	–	–	–
COc1ccc(NC(=O)ON=Cc2ccncc2)cc1	·	·	·	·	–	·
O=C1NN(c2ccccc2)C(=O)/C1=C/c1ccc(Sc2cccc3ccccc23)o1	–	51	–	–	–	–
COc1ccc(C(=O)NNC2=Nc3cccc4cccc2c34)cc1	–	–	–	50	–	–
O=C1NN(c2cccc(Br)c2)C(=O)/C1=C/c1ccc(-c2cc([N+](=O)[O-])ccc2O)o1	–	90.6	·	–	–	–
CCCCc1c(-c2ccc(F)cc2F)ncn1CCc1ccccc1OC	·	·	–	·	·	·
COc1ccc(C(=O)C2CCCN(C3CSCCSC3)C2)c(OC)c1 (stereo unspecified)	–	56.6	–	–	·	–
COc1cccc(-c2cc(C(=O)Nc3cc(C)n(Cc4ccc(Cl)cc4)n3)no2)c1	–	–	–	51	–	–
CCCCn1nc2cc(C(=O)NC(C)C3CCCCC3)ccc2c1OCC (stereo unspecified)	·	·	·	·	–	·
CC(=NNC(=O)C1CCN(S(=O)(=O)c2ccc(C)cc2)CC1)c1cccc([N+](=O)[O-])c1	·	·	·	·	–	·
CCS(=O)(=O)N1Cc2ccccc2CC1C(=O)NC(C)C12CC3CC(CC(C3)C1)C2 (stereo unspecified)	–	–	31	–	·	–
Cc1ccc(SCC(=O)Nc2nnc(C(C)(C)C)s2)cc1	–	54	–	–	–	–
COc1ccc(C=NOCC(=O)Nc2nc3ccccc3s2)cc1OC	·	·	·	·	–	·
Cc1ccc(NC(=O)N2CCCc3ccccc32)cc1C	–	53	–	–	–	–
Cn1c(N/N=C2\CCCc3ccccc32)nc2c1c(=O)n(Cc1ccc(F)cc1)c(=O)n2C	–	60	–	–	·	–
Cc1ccc(NS(=O)(=O)c2ccc(-c3cnc(C4CC4)o3)cc2)cc1	–	–	–	–	–	–
CN1CCS/C1=C\C=C1/SC(=S)N(CC(=O)O)C1=O	–	–	–	–	47	–
O=C1NN(c2ccc(Br)cc2)C(=O)/C1=C\c1ccc(O)cc1O	–	–	–	–	·	–
CCOC(=O)CSc1nc2ccc(C)cc2cc1C#N	–	–	–	296	–	–
N#CC1=C(N)SC(N)=C(C#N)C1c1c(Cl)cccc1Cl	–	–	41	–	·	–
SMILES	PrP UTR inh	VHR inh abs	PrPC TRFRET	MazEF act	Mtb hypoxia rep	3CLpro inhibitor
CCOc1ccc(-n2c(O)c(/C=C3\C=Nc4ccccc43)c(=O)[nH]c2=O)cc1	–	–	–	120.0	–	–
Cc1cc(=O)[nH]c(NN=Cc2ccc(Br)s2)n1	·	·	·	·	–	·
CC1CCCC(C)N1N=Cc1ccccc1Br (stereo unspecified)	·	·	·	·	–	·
CCOC(=O)C(C)=NNC(=O)c1cccc([N+](=O)[O-])c1	·	·	·	·	–	·
Cc1ccccc1CNc1ccc(C(CC(N)=O)NC(=O)c2ccc(Br)cc2)cc1[N+](=O)[O-] (stereo unspecified)	–	–	–	81.4	·	·
Cc1nn2c(C)c(C(=O)Nc3ccccc3)cnc2c1C#N	–	51	–	–	–	–
COc1cccc(/C=N/Nc2nc3ccccc3n3cnnc23)c1	–	51	–	–	·	–
COc1ccc2nc(SCC(=O)N3CC(=O)Nc4ccccc43)c(C#N)cc2c1	–	–	–	58	–	–
C=C(CCO)C1=CCN(S(=O)C(C)(C)C)[C@@H]1CCO (stereo partly specified)	–	·	–	–	–	·
Nc1nc(=O)n(C2CC(O)C(CO)O2)cc1Cl (stereo unspecified)	·	·	–	·	·	·
O=C(C1CC(c2ccc(F)cc2)=NO1)N1CCc2ccccc2C1 (stereo unspecified)	–	–	–	–	·	–
Cc1[nH]nc(SCC(=O)NC2CCCC2)c1[N+](=O)[O-]	–	–	–	–	–	–
CC(=O)N1C(=O)C(=C2C=C(C)OC(C)=C2)c2ccccc21	–	–	–	+	–	–
NC(=O)CSc1nnc(-c2cc(-c3cccs3)nc3ccccc23)o1	–	–	–	58.8	–	–
Cn1cc(Cl)c(C(=O)N/N=C/c2ccc3c4c(cccc24)CC3)n1	–	–	·	67.6	·	–
COc1cc2c(c(OC)c1OC)-c1ccc(OC)c(=O)cc1C(NC(C)=O)CC2 (stereo unspecified)	63.4	–	–	–	–	–
CC(=O)c1cccc(OCc2cc(C(=O)N(C)Cc3cnccn3)no2)c1	–	50	–	–	–	–
CC(C)=CCCC1=CCC(C=NNC(N)=O)C(C)C1 (stereo unspecified)	·	·	·	·	–	·
[O-][n+]1c2ccccc2c2n1CCN1CCOC21c1ccc(Cl)cc1 (stereo unspecified)	–	·	–	–	66	·
CC(Sc1nnc(-c2cccs2)n1Cc1ccccc1)C(=O)NCc1ccc2c(c1)OCO2 (stereo unspecified)	–	–	–	64	–	–
N#Cc1c(-c2ccncc2)c2c([nH]c1=S)CCCC2	–	–	–	–	·	–
CC1=CC(=C2N=C(c3ccccc3)OC2=O)C=C(C)O1	–	–	–	306	–	–
NS(=O)(=O)c1ccc(NC(=O)c2ccc3c(c2)OCO3)cc1	–	–	–	–	–	–
CCC(C)C(N)C(=O)NC(CCC(=O)OCc1ccccc1)C(N)=O (stereo unspecified)	–	–	–	68	–	–
Cc1cc(C)cc(OC(=O)CS(=O)c2ccc(C(F)(F)F)cc2[N+](=O)[O-])c1 (stereo unspecified)	–	–	–	–	–	–
O=C(Nc1ccnn1C1CCN(C2CCC2)CC1)c1ccccc1	–	–	–	–	–	–
COc1cc(C=NNC(=O)c2ccc(COc3ccccc3Cl)o2)cc(Br)c1O	·	·	·	·	–	·
O=C(CSc1nnc(NC(=O)c2c(F)cccc2F)s1)Nc1ccc(F)cc1	–	–	–	179	–	–
Cc1c(C(=O)N2CCCCC2)c(S(=O)(=O)N(C)Cc2ccco2)c(C)n1C	–	–	–	–	–	–
COc1ccccc1N1CCN(CC(O)COc2cccc3ccccc23)CC1 (stereo unspecified)	–	–	–	–	–	17!

Screens from PubChem BioAssay.
